This is part of a sample that, as a whole, favours compounds with a hit. Of some 83,000 tested, about 20% had one in any assay.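 Each cell line was grown in a 96-well plate and treated with one concentration of compound for 48 hours. Values below 10 were considered active.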 A number with no mark means an inactive call. The source made the active and inactive calls.

Among the test systems are RPMI-8226 leukemia; OVCAR-8 ovarian; OVCAR-5 ovarian; OVCAR-4 ovarian; SK-OV-3 ovarian; IGROV1 ovarian; OVCAR-3 ovarian; HS 578T breast; NCI/ADR-RES ovarian; T-47D breast; BT-549 breast; MDA-MB-435 melanoma; SW-620 colon; MCF7 breast; HCT-116 colon; HCC-2998 colon; KM12 colon.
Holding throughout (test): NCI-60 one-dose screen, 48 h (100 = growth as untreated, 0 = no growth, -100 = all killed)
What all share (settings): 10 µM unless noted

Take `C#CC[C@@H]1C[C@]2(C)[C@H]3CC[C@@H]4[C@H]5[C@H](C(=C)C)CC[C@]5(C(=O)O)CC[C@@]4(C)[C@]3(C)CC[C@H]2C(C)(C)[C@H]1O`: the growth was 24.1% in the experiment with RPMI-8226 leukemia; 45.8% in the experiment with OVCAR-8 ovarian; 95.7% in the experiment with OVCAR-5 ovarian; -18.7% (active) in the experiment on OVCAR-4 ovarian; 74.3% with SK-OV-3 ovarian; 60.2% in the experiment on IGROV1 ovarian. The growth is -33.5% (active) with OVCAR-3 ovarian; 33.4% with HS 578T breast; 44% in the experiment on NCI/ADR-RES ovarian; 51.1% with T-47D breast; 29% with BT-549 breast; 68.5% in the experiment with MDA-MB-435 melanoma. Also, the growth in the experiment with SW-620 colon is 33.1%; in the experiment with MCF7 breast, 34.7%; in the experiment with HCT-116 colon, 9.2% (active); in the experiment on HCC-2998 colon, 64.7%; in the experiment with KM12 colon it was 24.8%.

Turning to `Oc1ccccc1-c1nc2c3ccccc3c3ccccc3c2o1`, the growth was 75.5% in the experiment with RPMI-8226 leukemia; 89% in the experiment on OVCAR-8 ovarian; 114% with OVCAR-5 ovarian; 76.4% with OVCAR-4 ovarian; 90.4% with SK-OV-3 ovarian; 74.1% in the experiment on IGROV1 ovarian. For the same molecule, the growth in the experiment on OVCAR-3 ovarian is 97.2%; with HS 578T breast, 89.5%; in the experiment with NCI/ADR-RES ovarian, 94.5%; in the experiment with T-47D breast, 78.9%; in the experiment on BT-549 breast, 103%; in the experiment on MDA-MB-435 melanoma, 99.3%. The growth in the experiment on SW-620 colon is 68.4%; in the experiment with MCF7 breast it was 62.4%; in the experiment with HCT-116 colon it was 80.7%; with HCC-2998 colon it was 103%; in the experiment with KM12 colon, 93.3%.

Regarding `CC(C)Cc1cc(CNC(=O)C2[C@H]3CN(C(=O)c4ccccc4)C[C@@H]23)nn1-c1ccccc1` (stereo partly specified), the growth in the experiment with RPMI-8226 leukemia is 84.7%; with OVCAR-8 ovarian it was 77.9%; with OVCAR-5 ovarian, 97.9%; in the experiment with OVCAR-4 ovarian, 104%; in the experiment with SK-OV-3 ovarian it was 76.8%; with IGROV1 ovarian it was 107%. The growth was 100% in the experiment with OVCAR-3 ovarian; 97.9% in the experiment on HS 578T breast; 93.8% with NCI/ADR-RES ovarian; 74.2% in the experiment with T-47D breast; 96.1% with BT-549 breast; 108% in the experiment with MDA-MB-435 melanoma. The growth with SW-620 colon is 102%; with MCF7 breast it was 94.4%; with HCT-116 colon, 92%; with HCC-2998 colon, 101%; in the experiment with KM12 colon, 101%.

As to `CSc1nc(-c2ccc(F)cc2)c(C#N)c(N2CCOCC2)n1`, the growth with RPMI-8226 leukemia was 89.2%; with OVCAR-8 ovarian, 92.9%; in the experiment on OVCAR-5 ovarian, 89.2%; in the experiment with OVCAR-4 ovarian, 90.6%; in the experiment with SK-OV-3 ovarian, 97.3%; in the experiment with IGROV1 ovarian, 92%. Further, the growth was 98.1% with OVCAR-3 ovarian; 91.4% in the experiment with HS 578T breast; 97.5% in the experiment with NCI/ADR-RES ovarian; 79.7% in the experiment with T-47D breast; 95.3% in the experiment on BT-549 breast; 105% with MDA-MB-435 melanoma. The growth was 97.5% with SW-620 colon; 90.4% in the experiment with MCF7 breast; 96.6% in the experiment with HCT-116 colon; 101% in the experiment with HCC-2998 colon; 101% in the experiment with KM12 colon.

Consider `CCCCC1=c2c([nH]c3ccc(OC)cc23)=NC2C=CC=NC12` (stereo unspecified), for which the growth in the experiment on RPMI-8226 leukemia is 56.8%; in the experiment on OVCAR-8 ovarian, 101%; in the experiment on OVCAR-5 ovarian, 106%; in the experiment on OVCAR-4 ovarian, 80.3%; with SK-OV-3 ovarian, 113%; with IGROV1 ovarian, 69.9%. Besides, the growth in the experiment with OVCAR-3 ovarian was 114%; in the experiment on HS 578T breast it was 92.3%; with NCI/ADR-RES ovarian, 96.6%; in the experiment on T-47D breast, 38.8%; in the experiment on BT-549 breast it was 98.9%; with MDA-MB-435 melanoma, 93.4%. The growth was 98.5% in the experiment with SW-620 colon; 13.5% in the experiment with MCF7 breast; 74.8% with HCT-116 colon; 97.1% in the experiment on HCC-2998 colon; 38.9% with KM12 colon.

For the molecule `Nc1cc(N)c(S(=O)(=O)O)cc1N=Nc1cc([N+](=O)[O-])ccc1O`, the growth with RPMI-8226 leukemia is 98.8%; in the experiment on OVCAR-8 ovarian, 99.5%; in the experiment with OVCAR-5 ovarian, 108%; in the experiment on OVCAR-4 ovarian, 109%; in the experiment on SK-OV-3 ovarian it was 93.8%; in the experiment on IGROV1 ovarian it was 106%. In addition, the growth in the experiment with OVCAR-3 ovarian is 113%; in the experiment on HS 578T breast, 103%; in the experiment with NCI/ADR-RES ovarian, 106%; with T-47D breast it was 97.2%; in the experiment with BT-549 breast it was 105%; with MDA-MB-435 melanoma it was 112%. Besides, the growth in the experiment on SW-620 colon is 108%; in the experiment with MCF7 breast, 94.7%; with HCT-116 colon, 94%; in the experiment on HCC-2998 colon it was 109%; in the experiment on KM12 colon, 106%.

Consider `CCOC(=O)NC(Cc1ccccc1)c1ccccc1` (stereo unspecified), for which the growth with RPMI-8226 leukemia is 98.2%; with OVCAR-8 ovarian it was 104%; in the experiment with OVCAR-5 ovarian, 106%; in the experiment on OVCAR-4 ovarian, 106%; in the experiment with SK-OV-3 ovarian, 108%; in the experiment with IGROV1 ovarian, 103%. The growth in the experiment on OVCAR-3 ovarian is 119%; in the experiment with HS 578T breast, 102%; in the experiment with NCI/ADR-RES ovarian, 98.2%; with T-47D breast, 99.6%; in the experiment with BT-549 breast it was 96.5%; in the experiment on MDA-MB-435 melanoma, 114%. Further, the growth is 95.2% in the experiment on SW-620 colon; 101% in the experiment with MCF7 breast; 96% in the experiment with HCT-116 colon; 104% with HCC-2998 colon; 110% with KM12 colon.

As for `NC(=O)c1ccc2nc3c(n2c1)C(=O)C(=O)c1ccccc1-3`, the growth is -28.1% (active) in the experiment with RPMI-8226 leukemia; -61.2% (active) in the experiment with OVCAR-8 ovarian; -86.4% (active) in the experiment on OVCAR-5 ovarian; -97.3% (active) in the experiment with OVCAR-4 ovarian; -89.2% (active) with SK-OV-3 ovarian; -48.8% (active) in the experiment on IGROV1 ovarian. Further, the growth in the experiment on OVCAR-3 ovarian was -99.2% (active); in the experiment on HS 578T breast, -6.37% (active); in the experiment with NCI/ADR-RES ovarian, -1.27% (active); with T-47D breast it was -46.2% (active); in the experiment with BT-549 breast it was -94.3% (active); in the experiment with MDA-MB-435 melanoma it was -91.4% (active). The growth is -50.4% (active) with SW-620 colon; -55.5% (active) in the experiment on MCF7 breast; -79.4% (active) in the experiment with HCT-116 colon; -84.5% (active) with HCC-2998 colon; -50.1% (active) in the experiment on KM12 colon.

The record behind these values is PubChem BioAssay (NCI).
